# Experimental data as given in the supplement of paper PMC7411640.
# Structures can show the parent of a compound that is named as a salt.
# Test system: MDA-MB-468
# Experiment: phospho-S6 immunofluorescence (DAPI-normalised), per-plate z-score; higher = higher phospho-S6 signal (less pathway suppression)
# Details: co-treatment: GDC0941 450 nM; 24 h
# Method: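 GPCR-targeted compound library (MedChemExpress HY-L006) tested on MDA-MB-468 PTEN-null TNBC cells in 384-well plates at 0.1, 1 or 10 uM, combined with vehicle, GDC0941 450 nM or lapatinib 1 uM, for 24 h. Phospho-S6 (S240/244) immunofluorescence normalised to DAPI and expressed as a per-plate z-score; values are the mean of biological triplicates.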
row,SMILES,phospho-S6 immunofluorescence (z-score)
1,CCN(CC)Cc1ccc(C(=O)N(CCc2ccccc2OC)[C@@H]2CCNC2)cc1 (compound 10 µM),0.19
2,CC(C)C[C@H](NC(=O)CNC(=O)[C@H](Cc1ccc(O)cc1)NC(=O)[C@H](CO)NC(=O)[C@H](Cc1c[nH]c2ccccc12)NC(=O)[C@H](Cc1cnc[nH]1)NC(=O)[C@@H]1CCC(=O)N1)C(=O)N[C@@H](CCCNC(=N)N)C(=O)N1CCC[C@H]1C(=O)NCC(N)=O [Gonadorelin (acetate)] (compound 10 µM),-0.45
3,Clc1ccc(Cn2c(CN3CCCC3)nc3ccccc32)cc1 [Clemizole (hydrochloride)] (compound 10 µM),-3.06
4,CN(C)CCOC(C)(c1ccccc1)c1ccccn1 (configuration not stated) [Doxylamine (succinate)] (compound 10 µM),0.33
5,Cn1c(=O)c2nc[nH]c2n(C)c1=O [Theophylline] (compound 10 µM),0.11
6,Cc1cc2c(cc1Cl)N(C(=O)Nc1ccc(Oc3cccnc3C)nc1)CC2 (compound 10 µM),-3.98
7,CN1CCC[C@@H]1CCO[C@](C)(c1ccccc1)c1ccc(Cl)cc1 [Clemastine (fumarate)] (compound 10 µM),0.73
8,CC(C)(C)NCC(O)c1ccc(O)c(CO)c1 (configuration not stated) [Salbutamol (hemisulfate)] (compound 10 µM),0.44
9,CCc1c(C(=O)NCCc2ccc(N3CCCCC3)cc2)[nH]c2ccc(Cl)cc12 (compound 10 µM),-1.02
10,CN1CCN2c3ccccc3Cc3ccccc3C2C1 (configuration not stated) [Mianserin (hydrochloride)] (compound 10 µM),1
11,CC(=O)[C@H]1CC[C@H]2[C@@H]3CC=C4C[C@@H](O)CC[C@]4(C)[C@H]3CC[C@]12C [Pregnenolone] (compound 10 µM),1.58
12,Nc1nc(CC(=O)Nc2ccc(CCNC[C@H](O)c3ccccc3)cc2)cs1 [Mirabegron] (compound 10 µM),0.91
13,CCCCCCCCOc1ccccc1C(=O)Nc1ccc(C(=O)OCC[N+](C)(CC)CC)cc1 [Otilonium (bromide)] (compound 10 µM),-1.43
14,CCCCC(=O)N(Cc1ccc(-c2ccccc2-c2nnn[nH]2)cc1)[C@H](C(=O)O)C(C)C [Valsartan] (compound 10 µM),0.04
15,CCCN[C@@H]1CCc2nc(N)sc2C1 [Dexpramipexole (dihydrochloride)] (compound 10 µM),1.16
16,O=C(O)Cn1c2c(c3cc(F)ccc31)CN(C(=O)c1cccc3ccccc13)CC2 [Setipiprant] (compound 10 µM),0.42
17,CCCCc1nc(C)c(CC(=S)N(C)C)c(=O)n1Cc1ccc(-c2ccccc2-c2nnn[nH]2)cc1 [Fimasartan] (compound 10 µM),0.34
18,COc1cc2nc(N3CCN(C(=O)c4ccco4)CC3)nc(N)c2cc1OC [Prazosin (hydrochloride)] (compound 10 µM),2.1
19,O=c1n(CCCN2CCN(c3cccc(Cl)c3)CC2)nc2ccccn12 [Trazodone (hydrochloride)] (compound 10 µM),0.41
20,CC(C)(O)c1ccccc1CC[C@@H](SCC1(CC(=O)O)CC1)c1cccc(/C=C/c2ccc3ccc(Cl)cc3n2)c1 [Montelukast (sodium)] (compound 10 µM),0.45
21,CCNC(=O)[C@H]1O[C@@H](n2cnc3c(N)nc(NCCc4ccc(CCC(=O)O)cc4)nc32)[C@H](O)[C@@H]1O (compound 10 µM),0.05
22,CC(C)N(CCCCOCC(=O)NS(C)(=O)=O)c1cnc(-c2ccccc2)c(-c2ccccc2)n1 (compound 10 µM),0.87
23,N=C(N)NCCCCN [Agmatine (sulfate)] (compound 10 µM),0.88
24,CC(ONC(=O)c1cc(C(F)(F)F)cc(C(F)(F)F)c1)C(=O)Nc1ccc(Cl)cc1 (configuration not stated) (compound 10 µM),-3.03
25,OCC1OC(n2cnc3c(NCCc4ccccc4)ncnc32)C(O)C1O (configuration not stated) [N6-(2-Phenylethyl)adenosine] (compound 10 µM),0.87
26,OCc1ccc(-c2nn(Cc3ccccc3)c3ccccc23)o1 [Lificiguat] (compound 10 µM),3.23
27,CC#C[C@]1(O)CC[C@H]2[C@@H]3CCC4=CC(=O)CCC4=C3[C@@H](c3ccc(N(C)C)cc3)C[C@@]21C [Mifepristone] (compound 10 µM),-2.47
